# The campaign covered roughly 48,000 compounds. About 13,000 (27%) showed an effect of 50% or more. Some of the results follow.
# System: Wolbachia pipientis
# Assay: Anti-Wolbachia Cell-Based Screen
# Format: functional
# Set-up: scale not given: in the data most compounds retested in dose-response had high values
# Conditions: 5 µM
row,Structure (SMILES),Percent Effect [%]
1,CCc1nccn1CC(=O)N1CCN(C2CCc3ccccc3C2)CC1 (stereo not drawn),-21
2,CCN1CCc2cc(C(=O)N(C)C)c(NCC3CC3)nc2CC1,103.3
3,CN1CC(C(=O)N2CCC(Oc3ccccc3Cl)CC2)CC1=O (stereo not drawn),1.662
4,COc1cccc(CC(C)NC(=O)c2ccc(CNC(C)=O)cc2)c1 (stereo not drawn),-2.536
5,COCCCn1ccc(NCc2cnc(C(C)(C)C)s2)n1,1.35
6,O=C1CCC2(CCN(Cc3ccc(F)cc3Cl)CC2)CN1CCO,-18.28
7,COc1ccc(C2CCN(S(=O)(=O)CCCC#N)CC2)cc1,-10.18
8,CN(CCO)Cc1nnc(C2CCN(C(=O)c3ccccn3)CC2)n1C,-1.336
9,O=C(CCc1cnn(-c2ccccc2)c1)N1CCCC(n2cccn2)C1 (stereo not drawn),-6.718
10,O=C(c1ccccn1)N1CCC2(COc3ncccc3S(=O)(=O)N2)C1 (stereo not drawn),107.8
11,Cn1cc(CN2CCOC3(CCCN(C(=O)c4ccco4)C3)C2)cn1.O=C(O)C(F)(F)F (stereo not drawn),-10.52
12,Cc1nnc(NCc2cccnc2N(C)C)c(C#N)c1C,-6.334
13,CN(Cc1ccco1)Cc1ccccc1CNC(=O)c1csnn1,-8.686
14,Cn1nc(C(=O)N2CCCC(n3cncn3)C2)ccc1=O (stereo not drawn),-5.25
15,COc1ccc(-c2n[nH]cc2CN2CCSCC2)c(OC)c1,5.008
16,Cl.FC(F)CNc1cnc(C2CCCN2)cn1 (stereo not drawn),111.3
17,O=S(=O)(NCCc1ccccc1F)N1CCOCC1,104.5
18,COc1cccc(-c2n[nH]c3c2CN(C(=O)c2oc(C)cc2C)CC3)c1,3.438
19,CN(C)c1cccc(C(=O)Nc2cnn(Cc3ccncc3)c2)c1,11.2
20,CC1c2ccc(F)cc2CCN1C(=O)c1[nH]c(=O)[nH]c(=O)c1N (stereo not drawn),98.7
21,Cc1cc(F)ccc1-n1cc(O)c(C(=O)NCC2(O)CCC2)n1,99.53
22,Fc1cnc(N2CC[C@@H](N3CCOCC3)[C@@H]2Cc2ccncc2)nc1.O=C(O)C(F)(F)F.O=C(O)C(F)(F)F,-1.872
23,Cc1nn(C)c2nc(N(C)CCN(C)C)sc12,-12.15
24,Cc1cnn(C2CCCN(C(=O)c3cc(C4CC4)on3)C2)c1 (stereo not drawn),8.361
25,COc1cc(Br)c(S(=O)(=O)NC(=O)C(C)OC)cc1OC (stereo not drawn),2.536
26,Cc1nc(C)c(CC(=O)NCc2cccnc2OC2CCCC2)c(=O)[nH]1,2.143
27,CN1CCC2(COCCN(Cc3ccc4c(c3)OCO4)C2)C1.O=C(O)C(F)(F)F.O=C(O)C(F)(F)F (stereo not drawn),-6.126

row,Structure (SMILES),Percent Effect [%]
1,Cc1ccc(C2CSCCN2C(=O)c2ccsc2)o1 (stereo not drawn),6.011
2,O=S(=O)(Nc1cnc(N2CCCC2)nc1)c1ccc(OC(F)(F)F)cc1,113.1
3,NC(=O)NC(CC(=O)N1CCc2sccc2C1)c1cccc(Br)c1 (stereo not drawn),93.59
4,CC(C)(C(=O)NCCCC(N)=O)c1cccc(Br)c1,6.793
5,CCCc1nnc(N2CCCC(c3nnc(Cn4ccnc4)n3C)C2)s1 (stereo not drawn),0.1518
6,COc1ccc(C(C(=O)O)N(C)CCN2CCCC2)c(C)c1 (stereo not drawn),0.7603
7,CNC(=O)c1cc(C2CCCN2)n[nH]1.Cl (stereo not drawn),155.4
8,CCOc1ccc(CNCCCn2ccnc2)cc1OC,-15.55
9,CCn1c(CN(C)C)nnc1C1CCN(Cc2ccncc2)CC1,-6.888
10,CCC(C)NC(=O)c1ccc(CNC(=O)CCC(C)C)cc1 (stereo not drawn),19.34
11,CSc1ccc(C(=O)C2CCCN(C(=O)Cn3cnnn3)C2)cc1 (stereo not drawn),-23.42
12,O=C1CCCN1CC1CCCCN1C(=O)Nc1cccc(F)c1 (stereo not drawn),-9.718
13,Cc1csc(C2CCCCN2C(=O)CN(C)C(C)C)n1 (stereo not drawn),91.31
14,COc1cccc2c1CCC2NC(=O)NCc1csc(N(C)C)n1 (stereo not drawn),7.815
15,O=C1CCC2(CCCN(C(=O)C3CCCC3)C2)CN1CCc1c[nH]cn1 (stereo not drawn),-4.42
16,Cc1ccc(F)cc1C(=O)OCC1CCCN1C(N)=O (stereo not drawn),7.06
17,Cc1cnc(CNC(=O)C[C@@H]2COC[C@H]3CN(C4CCC4)C[C@@H]23)cn1,-2.895
18,COc1cccc(-n2cc(CN(C)C(=O)c3cnc(O)cn3)cn2)c1,-3.404
19,Cc1cnn(C2CCN(Cc3ccccc3)C2)c1N (stereo not drawn),-3.11
20,Cc1cc(CN2CCC=C(CN(C)C(=O)c3ccco3)C2)no1,-5.355
21,COCCOc1ccccc1C(=O)NCCN(C)C(C)C,86.22
22,Cc1ccc(NC(C)C(=O)NCc2cccs2)cc1C (stereo not drawn),-16.27
23,CC(C)N1CCCCC1c1nc(N(C)C)ncc1I.Cl (stereo not drawn),76.51
24,Cl.c1cnc2c(c1)cc([C@@H]1CCCO1)n2CCN1CCOCC1,92.89
25,CN(C)CCN1CC2(CCCN(c3ccc(Cl)cn3)C2)CCC1=O (stereo not drawn),-8.264
26,CCCNC(=O)CNc1cc(C(=O)N2CCSCC2)ccc1C,-10.89

# From ChEMBL document CHEMBL3988442, “University of Dundee, Small-Polar-MMV Screening Library” (2021)
